Screening data from PubChem.
JMJD2A Tudor inh – inhibitors of human JMJD2A Tudor domain; AlphaScreen JMJD2A-Tudor / H3K4me3 peptide binding; Potency, µM (titrated, usually from 114 µM), hits mostly inhibitors; actives 4.4% (n = 390,000); also: nearly all actives have a fitted effect of over 50% in size
G9a inh – G9a (human) methyltransferase inhibition. Q96KQ7. G9a H3K9 monomethylation, AlphaScreen, 2 h. Potency, µM (series often up to 102 µM), actives largely listed as inhibitors. actives 8.8% (n = 350,000); also: nearly all actives have a fitted effect of over 75% in size
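Compounds were preincubated with 20 nM G9a for 15 min, after which biotinylated H3K9 peptide (500 nM) and SAM (20 uM) started a 2 h room-temperature reaction. Monomethylated product was quantified by antibody-based AlphaScreen chemiluminescence.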
GLS inhibitor – blocks human kidney-isoform glutaminase activity | actives 0.21% (n = 410,000) | AID 624170 | Potency, µM (highest dose often 45.5 µM), usual class: inhibitors | O94925 | GLS enzymatic activity, qHTS titration
Target sequence (O94925 whole entry, looked up, canonical isoform): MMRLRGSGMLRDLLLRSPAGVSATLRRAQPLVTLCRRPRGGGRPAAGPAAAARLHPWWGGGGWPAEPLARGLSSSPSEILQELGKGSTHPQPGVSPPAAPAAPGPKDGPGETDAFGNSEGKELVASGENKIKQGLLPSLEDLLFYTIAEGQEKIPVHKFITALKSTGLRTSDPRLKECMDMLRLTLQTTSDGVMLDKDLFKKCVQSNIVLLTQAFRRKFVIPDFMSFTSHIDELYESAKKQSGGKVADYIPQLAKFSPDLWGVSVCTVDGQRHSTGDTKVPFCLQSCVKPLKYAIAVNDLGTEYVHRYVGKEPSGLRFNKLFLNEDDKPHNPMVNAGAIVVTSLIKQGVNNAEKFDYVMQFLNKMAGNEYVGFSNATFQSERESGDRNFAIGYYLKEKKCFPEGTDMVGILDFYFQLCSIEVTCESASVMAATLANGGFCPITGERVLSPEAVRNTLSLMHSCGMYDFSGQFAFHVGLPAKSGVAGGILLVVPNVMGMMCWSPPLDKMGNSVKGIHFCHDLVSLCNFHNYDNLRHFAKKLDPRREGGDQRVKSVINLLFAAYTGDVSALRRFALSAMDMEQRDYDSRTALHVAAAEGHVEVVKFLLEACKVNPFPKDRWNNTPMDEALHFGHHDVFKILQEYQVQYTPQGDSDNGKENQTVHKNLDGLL
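Coupled fluorescence readout: glutamate oxidase/HRP/Amplex Red detect glutamate formed by hKGA from L-glutamine (1 mM solution added). Buffer 45 mM KH2PO4 pH 8.2, 0.02% Tween-20; reads at t0 and 30 min RT.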
L3MBTL1 block – inhibitors of human L3MBTL1 | Q9Y468 | actives 0.66% (n = 230,000) | AlphaScreen L3MBTL1–H3K9me1 peptide binding | AID 485360 | Potency, µM (highest dose often 57.1 µM), hits mostly inhibitors; also: nearly all actives have a fitted effect of over 60% in size
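Displacement of a biotinylated histone H3(1-15) peptide monomethylated at Lys9 (75 nM) from L3MBTL1 (50 nM) was measured by AlphaScreen after a 30 min room-temperature compound incubation; cefsulodin titration served as intraplate control.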
BAZ2B inh – inhibitors of human BAZ2B bromodomain; AlphaScreen BAZ2B-H3K14Ac peptide displacement; Potency, µM (highest dose often 114 µM), actives largely listed as inhibitors; actives 4.4% (n = 360,000); also: nearly all actives have a fitted effect of over 60% in size
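BAZ2B (50 nM) with biotin-H3(5-23)K14Ac peptide (50 nM) in PBS pH 7.4, 0.01% Tween-20, preformed 30 min, then compound 30 min at room temperature; top concentration 110uM. AlphaScreen streptavidin donor/nickel chelate acceptor beads (10 ug/mL final), 20 min dark, signal read.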
HP1b binding inh – HP1-beta chromodomain-methylated histone interaction inhibition; AlphaScreen HP1-beta / biotin-H3K9me3 peptide binding; Potency, µM (titrated, usually from 114 µM), actives largely listed as inhibitors; actives 0.56% (n = 390,000); AID 540317; also: nearly all actives have a fitted effect of over 70% in size
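Compound inhibition of the preformed complex between 50 nM HP1-beta and 50 nM biotinylated H3K9me3 peptide was read by AlphaScreen. Buffer was PBS pH 7.4 with 0.01% Tween-20. Incubations ran 30 min at room temperature, with 10 ug/mL donor/acceptor beads.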
Hits are given with their value; 0 = inactive; ? = inconclusive; - = no result given; ! = not confirmed by another sample; [ ] = remark or other dose. An excerpt weighted towards active compounds, which were near 10% of everything screened. Calls follow the shape of the dose curve; as a rule, active = well fitted curve in the direction sought with a large enough effect; inconclusive = small, poorly fitted or top-dose-only effect, or another doubt; inactive = no such curve, though single readings can be large; an effect the other way counts as inactive or inconclusive.

SMILES	JMJD2A Tudor inh	G9a inh	GLS inhibitor	L3MBTL1 block	BAZ2B inh	HP1b binding inh
CCOCc1cc(CN2CCN(c3ccccc3OC)CC2)c(O)c2ncccc12	22.4µM	0	0	-	5.62µM	0
Cc1cccc(NC(=O)CN2C(=O)C(c3ccc(F)cc3)=NC23CCCCCC3)c1C	0	0	0	-	0	0
COC(=O)c1ccc(-n2c(/C=C\c3cccc(Br)c3)nc3ccccc3c2=O)cc1	0	0	0	-	0	0
Cc1ccc(O)c(N=Nc2ccc(S(=O)(=O)N3CCCC3)cc2)c1	?	8.91µM	0	-	3.98µM	0
CCN(Cc1ccccc1)S(=O)(=O)c1ccc(N2CCCCS2(=O)=O)cc1	0	0	0	-	0	0
COc1ccc(N2CCN(c3ccc4nnc(CCC(=O)Nc5ccc(C)cc5)n4n3)CC2)cc1	?	-	0	0	45µM	?
CC1CCCCN1C(=O)CNCC1CCCO1 (stereo unspecified)	0.89µM	0	0	0	0	?
COc1cccc(C2C3=C(CCCC3=O)Nc3[nH]n(-c4ccccc4)c(=O)c32)c1 (stereo unspecified)	0	?	0	0	0	0
C=C1CC[C@H](O)C/C1=C/C=C1\CCC[C@]2(C)C([C@H](C)CC[C@@H](O)C(C)(C)O)CC[C@@H]12 (stereo partly specified)	-	0	-	-	-	-
COc1ccccc1N1CCN(C(=O)CSc2nc3ccccc3nc2Cc2ccccc2)CC1	0	0	0	-	0	0
COC(=O)c1nn(-c2ccc(C)cc2)c2nnc(Cc3ccccc3)c(=O)n12	0	18µM	0	0	0	0
Cc1ccc(C)c2c1cc(C)c1nnc(SCC(=O)Nc3nc4c(s3)CCCC4)n12	0	0	0	0	0	0
Cc1nc(S(=O)(=O)c2ccc(Cl)cc2)c(NCc2ccccc2)o1	0	44.7µM	0	-	0	0
CCCCNc1ncnc2oc(-c3ccco3)c(-c3ccco3)c12	50µM	-	-	-	-	?
CCc1ccc2nc3c(c(C(=O)O)c2c1)CCC3	0	50.1µM	?	?	?	0
CCOC(=O)Cn1c(=O)n(C2CCCCC2)c2nc(-c3cccc(C)c3)nc(C(N)=O)c21	0	0	0	-	0	0
Oc1ccc(/C=N/N2CCN(C3c4ccccc4-c4ccccc43)CC2)cc1	0	0	?	0	0	0
CC(=O)O[C@H](C)OC(=O)[C@@H](C)c1ccc(-c2ccccc2)c(F)c1	-	-	0	-	-	-
CCCCC(CCC(=O)O)(C(=O)OCC)c1csc(Nc2ccc(OCC)cc2)n1 (stereo unspecified)	0	32µM	0	0	?	0
COc1ccc2sc(N(CCCN(C)C)C(=O)c3ccc(S(=O)(=O)N4CCCC4)cc3)nc2c1	0	?	0	0	0	0
O=C(c1cccs1)[C@@H]1[C@@H]2C(=O)N(Cc3ccc4c(c3)OCO4)C(=O)[C@@H]2C2c3ccccc3C=CN21 (stereo partly specified)	-	?	-	0	0	-
Cc1cc(C)n2nc(C(=O)NNC(=O)c3ccccc3)nc2n1	?	14.1µM	0	0	?	0
COCCCNc1nc(NCc2ccc(C)cc2)c2cnn(C)c2n1	0	0[12.7 µM]	0	-	0	0
COc1ccccc1N1CCN(CCCNc2cc(=O)n(C)c(=O)n2C)CC1	-	22µM!	0	-	0	-
CCCCC(CC(O)COCC(C)C)C(=O)NNC(=S)Nc1ccccc1 (stereo unspecified)	0	8.9µM	0	0	0	0
SMILES	JMJD2A Tudor inh	G9a inh	GLS inhibitor	L3MBTL1 block	BAZ2B inh	HP1b binding inh
CN1CCN(C(=S)NC(=O)/C=C/c2ccccc2)CC1	0	50µM	0	-	0	0
CCn1nc(NC(=O)c2ccco2)c2cc3ccccc3nc21	0	7.9µM	0	0	0	0
Cc1ccccc1-c1noc(-c2ccc(N3CCC(C)CC3)c([N+](=O)[O-])c2)n1	0	0	0	-	0	0
Cc1cc2nnc(SCC(=O)Nc3cccc(S(=O)(=O)N4CCOCC4)c3)n2c2ccccc12	0	50.1µM	0	0	0	0
Cc1ccc(/C=C/C(=O)Nc2ncc(C)s2)o1	0	13µM	0	?	?	0
COc1cc(CNC(=O)c2ccc3c(c2)c(C)c(C)n3Cc2cccc(C)c2)cc(OC)c1OC	?	0	0	-	?	0
O=C(CSC1=NNC(c2ccccn2)S1)Nc1ccccc1 (stereo unspecified)	6.3µM	?	0	-	5.6µM	0
CCC1CCCCN1CCn1c(=S)[nH]c2cc(OC)c(OC)cc2c1=O (stereo unspecified)	?	50µM	0	0	0	0
CCOC(=O)c1ccc(NC(=O)C2CCN(S(=O)(=O)Cc3ccccc3)CC2)cc1	0	0	0	-	0	0
O=C1CC(c2nnc(Cc3ccc(F)cc3)o2)CN1c1ccccc1 (stereo unspecified)	0	0	0	-	0	0
COc1cc2c(cc1OC)n(CC(=O)c1cc(C)ccc1C)c(=O)n1nc(CCn3nc(C)cc3C)nc21	0	0	0	-	0	0
Cc1ccc(S(=O)(=O)/N=C(/Sc2ccccc2C(=O)O)c2ccccc2)cc1	0	-	0	-	0	22µM!
CCOC(=O)c1c(C)[nH]c(CCC(=O)Nc2ccccc2C(=O)OC)c1C	0	0	0	-	0	0
COc1ccc2nc(C)cc(SCC(NC(C)=O)C(=O)OC(C)C)c2c1 (stereo unspecified)	0	40µM	0	0	0	0
COc1cc(C2C(C(=O)Nc3ccc(C)cc3C)=C(C)Nc3nc4ccccc4n32)cc(OC)c1OC (stereo unspecified)	0	?	0	-	0	0
O=C(O)c1cccc(Cn2c(Cl)c(/C=N/Nc3ccccc3)sc2=O)c1	?	12.6µM	?	-	25.1µM	0
CC1CC(C)CN(c2oc(Cc3ccccc3)nc2C#N)C1 (stereo unspecified)	?	11.2µM	0	?	14.1µM	?
COc1ccc(C2=CSC3=NNC4(CCCCC4)NN23)cc1	0	40µM	0	0	?	?
COc1ccc(-c2nn(C)c3sc(C(=O)Nc4cc(OC)c(OC)c(OC)c4)cc23)cc1OC	?	?	0	-	-	0
Cc1cc(-c2ccccc2)nnc1NCCN1CCOCC1	79µM	0[2.33 µM]	0	0	?	0
Cc1ccccc1C(=O)Nc1nnc(S(=O)(=O)N2CCCc3ccccc32)s1	0	0	0	-	0	0
N#CN1CCC(NC(=O)c2cccc(C(F)(F)F)c2)CC1	0	-	-	-	-	-
CC(=O)N1CCc2cc(S(=O)(=O)N3CCN(c4ccc(C)cc4)C(C)C3)ccc21 (stereo unspecified)	0	0	0	-	0	0
COc1cc(C(=O)NNC(=S)NC(=O)c2ccc3c(c2)OCO3)cc(OC)c1OC	0	13µM	0	-	0	0
CCOC(=O)c1ccccc1NC(=O)N1CCC(CN2CCCCC2)CC1	0	0	0	-	0	0
CC(=O)Nc1ccc(SCCCC(=O)c2ccccc2)cc1	0	45µM	0	-	0	0
C#CCOCCOCCOCCNc1nc(N2CCN(C(=O)[C@H](CCCN=C(N)N)n3cc(C(N)[C@@H](C)CC)nn3)CC2)nc(N2CCN(C(=O)[C@H](CC(N)=O)n3cc([C@@H](N)C(C)C)nn3)CC2)n1 (stereo partly specified)	79.4µM	-	0	0	-	0
CC(=O)Nc1ccc(Nc2ccc3c4c(cc(=O)n3C)-c3ccccc3C(=O)c24)cc1	0	?	0	0	?	0
